DT40 TDP1 CPT = growth inhibition of DT40 Tdp1-/-;hTDP1 cells with camptothecin (screen for TDP1 inhibitors); chicken DT40 Tdp1-/-;hTDP1 cells + 20 nM CPT, ATP luminescence, 48 h; Potency, µM (titrated, usually from 46.2 µM), usual class: inhibitors; actives 12% (n = 420,000); AID 686979; further: nearly all actives have a fitted effect of over 55% in size
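Chicken DT40 Tdp1-/- cells complemented with human TDP1, 400 cells/well, exposed to compounds plus 20 nM camptothecin for at least 48 h at 37 C; viability read as ATP content by CellTiter-Glo luminescence.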
ClpP mod = qHTS Assay for Activators of ClpP. ATP-dependent Clp protease proteolytic subunit (Bacillus subtilis (strain 168)), P80244. actives 1.9% (n = 340,000). AID 651965, 2013. Potency, µM (series often up to 57.5 µM). purified B. subtilis ClpP, FRET peptide cleavage, 20 min; active means well fitted falling curve with a large enough effect; inconclusive means small, poorly fitted or top-dose-only effect; inactive means no such curve, though single readings can be large or run the other way; further: the source files actives as falling curves though it sought activators and does not explain the sign; nearly all actives have a fitted effect of over 65% in size
Target sequence (P80244 whole entry, looked up): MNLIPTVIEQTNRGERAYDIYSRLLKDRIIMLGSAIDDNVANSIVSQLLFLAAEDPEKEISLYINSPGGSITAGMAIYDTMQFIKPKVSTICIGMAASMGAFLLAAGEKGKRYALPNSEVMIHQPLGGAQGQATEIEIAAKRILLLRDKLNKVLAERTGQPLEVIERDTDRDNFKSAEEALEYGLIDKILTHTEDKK
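FRET quenching reversal measured ClpP activation: 10 microg/mL B. subtilis ClpP at pH 8 with the FRET-FV decapeptide, read at 430 nm after 320 nm excitation. The 20-min minus 0-min signal was scaled between DMSO/no-enzyme wells and ADEP (5.8 microM final).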
DRD3 agonist = D3 dopamine receptor (human) agonism; max activation, %; P35462; D3R DiscoveRx beta-arrestin cells, luminescence, 90 min; actives 0.58% (n = 410,000); in the data active means max activation above about 30%
Target sequence (P35462 whole entry, looked up): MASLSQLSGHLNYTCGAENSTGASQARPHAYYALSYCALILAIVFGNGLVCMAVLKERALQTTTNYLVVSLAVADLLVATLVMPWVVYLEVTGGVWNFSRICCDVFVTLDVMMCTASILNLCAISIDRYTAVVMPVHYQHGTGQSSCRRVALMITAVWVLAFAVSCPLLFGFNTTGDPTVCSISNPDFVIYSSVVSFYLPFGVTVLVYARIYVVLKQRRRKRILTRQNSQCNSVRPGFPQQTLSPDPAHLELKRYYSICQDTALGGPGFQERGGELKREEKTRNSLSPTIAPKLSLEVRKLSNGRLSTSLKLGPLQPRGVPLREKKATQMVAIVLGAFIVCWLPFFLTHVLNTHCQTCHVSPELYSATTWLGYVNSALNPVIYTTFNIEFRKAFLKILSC
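Agonist mode: compounds and dopamine controls were applied to plated cells for 90 min at 37 degrees C after an overnight attachment at 1500 cells/well. Luminescent read-out followed 30 - 60 minutes at room temperature with DiscoveRx detection reagent.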
IL1B secr inh = inflammasome signaling inhibition, IL-1 beta readout | THP-1 LPS/ATP IL-1B secretion, AlphaLISA, 16 h; hits give low values | activity change, % at 57.5 µM | actives 4.7% (n = 360,000); in the data active means activity change below about -50%; inconclusive means mostly about -30% to -49%
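Secreted IL-1B measured by AlphaLISA bead assay after 16 h compound exposure of THP-1 cells; compounds (final up to 57.5 uM) added 1 h before LPS (250 ng/mL) and ATP (1.25 mM) stimulation; lower signal means less secretion.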
TDP1 cell noCPT = qHTS for Inhibitors of human tyrosyl-DNA phosphodiesterase 1 (TDP1): qHTS in cells in absence of CPT. Potency, µM (series often up to 46.2 µM), most hits filed as inhibitors. DT40 Tdp1-/- hTDP1 cells, no CPT, ATP luminescence, 48 h. AID 686978, 2013. actives 15% (n = 420,000); further: nearly all actives have a fitted effect of over 55% in size
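Growth of hTDP1-complemented DT40 Tdp1-knockout cells is measured by ATP luminescence after at least 48 hr compound exposure at 37 °C, with DMSO substituting for the 20 nM CPT used in the parallel screen.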
DRD3 antagonist = antagonists of human D3 dopamine receptor | actives 2.5% (n = 360,000) | D3R cells, DiscoveRx beta-arrestin luminescence, antagonist mode; hits give low values | max response, negative = inhibition, % | P35462; in the data active means max response below about -50%; inconclusive means no clear call, values can overlap the other calls
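Cells plated overnight at 1500 cells/well, then exposed to library compounds with dopamine controls for 90 minutes at 37 degrees C. DiscoveRx reagent added for 30–60 minutes at room temperature; luminescence read, quantitative HTS format.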
A number is an active result. Only some compounds are listed: those with a hit (about 21% of all), similar ones and a draw of the others. Unless noted, the call rests on the fitted dose curve; in most records, active means well fitted inhibition curve with a large enough effect; inconclusive means small, poorly fitted or top-dose-only effect; inactive means flat fitted curve, though single readings scatter.

For Cc1ccc(-c2nc3ccc(C)cn3c2CC2CCCCC2)cc1 the results were DT40 TDP1 CPT inconclusive, ClpP mod inactive, DRD3 agonist inactive, IL1B secr inh inactive, TDP1 cell noCPT 16µM and DRD3 antagonist inactive.
`O=S(=O)(c1ccc(Cl)c(C(F)(F)F)c1)N1CCN(CC(O)COCC2CCCO2)CC1` (stereo not given) gave DT40 TDP1 CPT 21µM, ClpP mod inactive, DRD3 agonist inactive, IL1B secr inh inactive, TDP1 cell noCPT 18µM and DRD3 antagonist inactive.
CC(C)(CCC(=S)N1CCOCC1)c1ccccc1 was read as DT40 TDP1 CPT inactive, DRD3 agonist inactive, IL1B secr inh inactive, TDP1 cell noCPT inactive and DRD3 antagonist inactive.
Screening Cc1ccccc1NC(=S)N=Nc1c(O)n(C)c2ccc(S(=O)(=O)N3CCOCC3)cc12 returned DT40 TDP1 CPT 8.2µM, ClpP mod inactive, DRD3 agonist inactive, IL1B secr inh inactive, TDP1 cell noCPT 7.3µM and DRD3 antagonist inactive.
`COC(=O)/C=C1\N/C(=N\c2nc(C)cc(C)n2)N(c2ccccc2)C1=O` gave DT40 TDP1 CPT inactive, ClpP mod inactive, DRD3 agonist inactive, IL1B secr inh inactive, TDP1 cell noCPT inactive and DRD3 antagonist inactive.
`Cc1ccc2nc(SCC(=O)N3CCC4(CC3)CC4C(=O)Nc3ccc(F)c(F)c3)[nH]c2c1` (stereo not given) gave DT40 TDP1 CPT inconclusive and TDP1 cell noCPT 23µM.
For CN(C)C(=O)c1ccc(-c2cncnc2Nc2ccc(F)cc2)cc1 the results were DT40 TDP1 CPT inactive and TDP1 cell noCPT inactive.
Screening CC1=Nc2cc(C(=O)NC(C)C)ccc2Sc2ccc(C)cc21 returned DT40 TDP1 CPT 4.61µM, ClpP mod inactive, DRD3 agonist inactive and TDP1 cell noCPT 4.11µM.
Screening O=C(/C=C/c1ccccc1)c1ccccc1 returned DT40 TDP1 CPT 15µM, ClpP mod inactive, DRD3 agonist inactive, IL1B secr inh inconclusive, TDP1 cell noCPT inactive and DRD3 antagonist inactive.
For CCN1CCN(c2ncnc3scc(-c4ccc(C)cc4)c23)CC1 the results were DT40 TDP1 CPT inconclusive, ClpP mod inactive, DRD3 agonist inactive, IL1B secr inh inactive, TDP1 cell noCPT inconclusive and DRD3 antagonist -92.3.
Screening Cc1ccc(S(=O)(=O)c2c(C)nn(C(C)(C)C)c2OC(=O)c2ccc(Br)o2)cc1 returned DT40 TDP1 CPT inconclusive, ClpP mod inactive, DRD3 agonist inactive, IL1B secr inh -72, TDP1 cell noCPT inconclusive and DRD3 antagonist inactive.
For Cc1ccc(/C=N/N2CCN(C3c4ccccc4-c4ccccc43)CC2)s1 the results were DT40 TDP1 CPT inactive, ClpP mod inactive, DRD3 agonist inactive, IL1B secr inh inactive, TDP1 cell noCPT inconclusive and DRD3 antagonist inactive.
CCCn1cnc2c(SCc3ccccc3)nc(N)nc21 was read as DT40 TDP1 CPT inactive, DRD3 agonist inactive, IL1B secr inh inactive, TDP1 cell noCPT inconclusive and DRD3 antagonist inactive.
Screening CCOc1ccc(NC(=O)Nc2ccc3snnc3c2)cc1 returned DT40 TDP1 CPT inconclusive, ClpP mod inactive, DRD3 agonist inactive and TDP1 cell noCPT 16.4µM.
Screening CN1CCN(C(c2ccc(Cl)cc2)c2cc(Cl)c3cccnc3c2O)CC1 (stereo not given) returned DT40 TDP1 CPT inconclusive, DRD3 agonist inactive, IL1B secr inh -64, TDP1 cell noCPT 16µM and DRD3 antagonist -99.
`Cn1c(-c2cccs2)nc2ccccc21` gave DT40 TDP1 CPT inactive, ClpP mod inactive, DRD3 agonist inactive, IL1B secr inh inactive, TDP1 cell noCPT inconclusive and DRD3 antagonist inactive.
`Cn1c(-c2ccccn2)[n+](C)c2ccccc21` gave DT40 TDP1 CPT inactive, ClpP mod inactive, DRD3 agonist inactive, IL1B secr inh inactive, TDP1 cell noCPT inactive and DRD3 antagonist inactive.
`Cc1ccc(NC(=O)c2cccc(OCc3c(C)noc3C)c2)cc1` gave DT40 TDP1 CPT inactive, ClpP mod inactive, DRD3 agonist inactive, IL1B secr inh inactive, TDP1 cell noCPT inactive and DRD3 antagonist inactive.
`O=C(CSc1oc(-c2ccccc2)nc1S(=O)(=O)c1ccccc1)NCC1CCCO1` (stereo not given) gave DT40 TDP1 CPT inconclusive, ClpP mod inactive, DRD3 agonist inactive, IL1B secr inh inactive, TDP1 cell noCPT inactive and DRD3 antagonist inactive.
O=C(Cn1c(=O)oc2cc(S(=O)(=O)N3CCCC3)ccc21)N1CCN(c2ccccc2)CC1 was read as DT40 TDP1 CPT inconclusive, ClpP mod inactive, DRD3 agonist inactive, IL1B secr inh inactive, TDP1 cell noCPT inconclusive and DRD3 antagonist -58.
For COc1ccc(/C=C2\SC(=S)N(CC(=O)OCC(=O)Nc3cc(Cl)cc(Cl)c3)C2=O)cc1 the results were DT40 TDP1 CPT inconclusive, ClpP mod inactive, DRD3 agonist inactive, IL1B secr inh inactive, TDP1 cell noCPT inactive and DRD3 antagonist inactive.
`Cc1nc(C)c(C(=O)NNC(=O)Nc2ccc(Cl)cc2)s1` gave DT40 TDP1 CPT inactive, ClpP mod inactive, DRD3 agonist inactive, IL1B secr inh inactive, TDP1 cell noCPT inactive and DRD3 antagonist inactive.
`COc1ccc(NC(=O)c2cc3c(Cl)nc4ccccc4c3s2)cc1OC` gave DT40 TDP1 CPT inconclusive, ClpP mod inactive, DRD3 agonist inactive, IL1B secr inh inactive, TDP1 cell noCPT 21µM and DRD3 antagonist inactive.
For CCCN(C(=O)CSCc1c(C)noc1C)c1c(N)n(Cc2ccccc2)c(=O)[nH]c1=O the results were DT40 TDP1 CPT inactive, DRD3 agonist inactive, IL1B secr inh inactive, TDP1 cell noCPT inactive and DRD3 antagonist inactive.
Screening O=C(OCC(=O)N(Cc1ccccc1)Cc1ccccc1)c1ccccc1O returned DT40 TDP1 CPT 18µM, ClpP mod inactive, DRD3 agonist inactive, IL1B secr inh inactive, TDP1 cell noCPT inconclusive and DRD3 antagonist inactive.
O=S(=O)(c1cccs1)N1CCN(CC(O)COc2cc(Cl)ccc2Cl)CC1 (stereo not given) was read as DT40 TDP1 CPT inconclusive, ClpP mod inactive, DRD3 agonist inactive, IL1B secr inh inactive, TDP1 cell noCPT 23µM and DRD3 antagonist inactive.
`Cc1ccc(-c2nc3ccc(Cl)cn3c2CC(C)(C)C)cc1` gave DT40 TDP1 CPT inconclusive, ClpP mod inactive, DRD3 agonist inactive, IL1B secr inh inactive, TDP1 cell noCPT inactive and DRD3 antagonist inconclusive.
Screening Cc1nc2cc(C(=O)NCCC3=CCCCC3)ccc2n1-c1ccc(Br)cc1 returned DT40 TDP1 CPT inconclusive, ClpP mod inactive, DRD3 agonist inactive and TDP1 cell noCPT inconclusive.
